# Sampled rows, rich in hits. Any-hit rate of the full collection: about 3.8%.
# Mtb hypoxia rep – PubChem AID 1159583; M. tuberculosis hypoxia-regulated fluorescent reporter, fluorescence; fluorescence inhibition, % (concentration not given with the values); 300,000 tested, 0.1% active; in the data active means fluorescence inhibition mostly above about 23%, no sharp cut-off; inactive means mostly below about 17%
# FBA Mtb inh – Mtb FBA enzyme inhibitors, primary screen, biochemical, fluorescence, strain H37Rv. purified M. tuberculosis FBA, fluorescence read-out. Fructose-bisphosphate aldolase (Mycobacterium tuberculosis (strain ATCC 25618 / H37Rv)), …. inhibition, % at 1 µM. 360,000 tested, 2.3% active;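 further: 0% = vehicle and 100% = reference inhibitor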
# Target sequence (P9WQA3 whole entry, looked up): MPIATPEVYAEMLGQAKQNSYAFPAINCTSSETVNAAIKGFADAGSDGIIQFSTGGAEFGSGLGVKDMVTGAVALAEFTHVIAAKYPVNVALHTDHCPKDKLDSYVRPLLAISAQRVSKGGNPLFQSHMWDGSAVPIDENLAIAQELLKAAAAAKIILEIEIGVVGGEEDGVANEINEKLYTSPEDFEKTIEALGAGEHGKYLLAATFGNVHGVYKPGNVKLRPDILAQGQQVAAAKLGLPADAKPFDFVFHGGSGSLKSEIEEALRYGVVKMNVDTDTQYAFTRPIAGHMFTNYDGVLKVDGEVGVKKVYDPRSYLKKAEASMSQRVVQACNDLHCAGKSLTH
# GDH-TPI counter-1 – GDH-TPI coupling enzyme inhibitors, primary screen, artefact control for M. tuberculosis FBA inhibitor project, biochemical, absorbance, full deck. inhibition, % at 4.8 µM. 360,000 tested, 1.2% active. AID 588335, 2011. GDH-TPI coupled enzyme counterscreen, NADH absorbance; in the data active means inhibition above about 30%;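 further: 0% = DMSO wells and 100% = wells lacking the enzyme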
# Y pestis TopoI – Yersinia pestis topoisomerase I inhibitors, primary screen, biochemical, cleavage product accumulation, plate reader, single point; DNA topoisomerase I (Yersinia pestis CO92); Y. pestis Topo-I cleavage product accumulation; activity, % at 10 µM; 360,000 tested, 0.064% active; AID 504884, 2011; in the data active means activity above about 50%, passing the limit was not always enough; inconclusive means no clear call, values can overlap the other calls
# PrP UTR inh – inhibition of PrP 5' UTR reporter expression; cell-based PrP 5' UTR mRNA reporter, plate reader; inhibition, % (test concentration not listed); 340,000 tested, 0.35% active; AID 488862, 2010; in the data active means inhibition above about 52%; further: 0 = median of the neutral control wells
# PrPC surface inh – inhibitors of human cell surface prion protein PrPC, primary screen, cell-based, TR-FRET; Major prion protein (Homo sapiens), P04156; TR-FRET read-out; inhibition, % at 13.8 µM; 370,000 tested, 0.43% active; AID 720596, 2013; in the data active means inhibition above about 24%; further: 0% = median of the test wells and 100% = reference compound wells
# Mtb FBA inh conf – M. tuberculosis aldolase blockers, biochemical, fluorescence, strain H37Rv, confirmation. shares compounds with FBA Mtb inh. purified M. tuberculosis FBA, fluorescence read-out. inhibition, % at 1 µM. 5,600 tested, 78% active;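 further: 0% = vehicle wells and 100% = reference inhibitor wells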
# GDH-TPI counter-2 – GDH-TPI coupling enzyme inhibitors, artefact control for M. tuberculosis FBA inhibitor project, biochemical, fluorescence, high throughput; shares compounds with FBA Mtb inh; GDH-TPI coupled enzyme counterscreen; inhibition, % at 1 µM; 5,600 tested, 81% active; AID 652141, 2013; in the data active means inhibition above about 10%
# GDH-TPI dose – GDH-TPI coupling enzyme inhibitors, dose response, artefact control for M. tuberculosis FBA inhibitor project, biochemical, fluorescence, IC50; IC50, µM; AID 652145, 2013; GDH-TPI coupled enzyme assay, artifact counterscreen; 170 tested, 79% active; shares compounds with FBA Mtb inh; call rule not given here
# Numbers without * were called inactive; ? = inconclusive; . = no result given; + = active, no number. Unless noted, no stated cut-off is given here; in the data, active means inhibition above about 27%; inactive means the rest.
SMILES,Mtb hypoxia rep,FBA Mtb inh,GDH-TPI counter-1,Y pestis TopoI,PrP UTR inh,PrPC surface inh,Mtb FBA inh conf,GDH-TPI counter-2,others
CCCCCCSc1ccc(-c2nc3ccccn3c2NCCCC)cc1,11,45*,8,24,-25,5,+,+,
CC(Oc1ccc2c(c1)oc(=O)c1ccccc12)C(=O)NCCCN1CCOCC1 (stereo unspecified),-1,64*,11,0,-10,15,11,10,GDH-TPI dose=2.9*
CCOCCCNC(=O)C(NC(=O)CNC(C)=O)c1ccc(Cl)cc1 (stereo unspecified),.,0,-6,-4,-4,3,.,.,
Cc1ccccc1CC(=O)Nc1ccc2c(C)cc(=O)oc2c1,14,94*,3,5,-19,3,7,7,
N=c1c(C(=O)NC2CCCC2)cc2c(=O)n3ccccc3nc2n1C1CCCCC1,-9,64*,8,16,-5,-21,49*,41*,
Cc1ccc(C=Nn2c(-c3ccncc3)n[nH]c2=S)o1,-9,.,.,.,.,.,.,.,
COCCn1cc(C(=O)NCCCOC(C)C)c2c3ccccc3n(C)c2c1=O,8,30*,3,12,-2,4,128*,112*,
CC1CCN(C(=O)c2cc3c(=O)n4ccccc4nc3s2)CC1,3,87*,15,6,-30,-2,132*,100*,
O=C(Nc1c(C(=O)O)[nH]c2ccccc12)NC1CCCCC1,.,35*,3,0,-10,-3,+,174*,
N=c1c(C(=O)NC2CCCCC2)cc2c(=O)n3ccccc3nc2n1CCc1ccccc1,6,47*,-5,1,-24,-10,5,4,
Cc1c2ccccc2nc2ccccc12,-2,64*,17,-4,-15,2,199*,123*,
CC(Cn1nc([N+](=O)[O-])cc1C)=NNC(=O)COc1c(Cl)cc(Cl)cc1Cl,2,.,.,.,.,.,.,.,
Cc1ccc(OCCNC(=O)c2ccccc2N)cc1,.,49*,2,-14,19,0,+,191*,
Nc1nc2nccc(-c3cccnc3)n2n1,-3,64*,19,2,-17,9,-8,-5,
COc1cccc(NC(=O)CN(C)C(=O)c2cc(-c3ccco3)nc3ccccc23)c1,6,69*,14,3,-19,-8,3,0,
Cc1cc(OCC(=O)N2CCC(C(=O)O)CC2)c2c3c(c(=O)oc2c1)CCCC3,.,77*,6,5,-17,-2,131*,82*,
CCN1C(=NCCc2ccccn2)NC(c2cccc(F)c2)C(C(=O)OC)=C1C (stereo unspecified),8,.,.,.,.,.,.,.,
CC(=NNC(=O)CNC(=O)c1cccnc1)c1ccccc1,0,.,.,.,.,.,.,.,
O=c1[nH]ncc(NN=Cc2cccs2)c1Cl,-8,.,.,.,.,.,.,.,
Cc1ccc(Cn2c(NN=Cc3ccncc3)nc3c2c(=O)n(C)c(=O)n3C)cc1,-8,.,.,.,.,.,.,.,
O=C(CC(=O)c1ccccc1)c1ccccc1,3,6,24,3,-72,-5,.,.,
COc1cccc(-c2nc(-c3ccc4c(c3)NC(=O)CO4)cs2)c1,9,0,-5,16,-36,-14,.,.,
COc1ccc(-n2nc(C(=O)NCC(=O)NCC3CCCO3)c3ccccc3c2=O)c(OC)c1 (stereo unspecified),2,1,2,1,-26,1,.,.,
O=C(NCc1ccco1)/C(=C\c1ccco1)NC(=O)c1ccco1,10,-2,8,1,-11,0,.,.,
CCC(C)C1NC(=O)C(CC(C)C)NC(=O)C(Cc2ccccc2)NC(=O)C(Cc2ccccc2)NC(=O)C2CCCN2C(=O)C2CCCN2C(=O)C(C(C)C)NC(=O)C(CC(C)C)NC(=O)C(C(C)CC)NC1=O (stereo unspecified),-4,.,.,.,.,.,.,.,
SMILES,Mtb hypoxia rep,FBA Mtb inh,GDH-TPI counter-1,Y pestis TopoI,PrP UTR inh,PrPC surface inh,Mtb FBA inh conf,GDH-TPI counter-2,others
CCOc1ccc2oc(C(=O)OCC(=O)NCC3CCCO3)c(C)c2c1 (stereo unspecified),8,39*,4,2,-23,-10,17,13*,
COc1ccc(C2CC(=O)C=C(c3ccc(C)cc3)C2)cc1OC (stereo unspecified),5,.,.,.,.,.,.,.,
COc1ccc(O)c(C=NNC(=S)Nc2cccnc2)c1,12,.,.,.,.,.,.,.,
Cc1nnc(C)n1N=Cc1ccc(-c2ccccc2Cl)o1,2,.,.,.,.,.,.,.,
COc1cc2ccccc2cc1C(=O)OCC(=O)N1CCOCC1,12,52*,-8,2,-7,7,180*,156*,
NC(N)=NN=Cc1ccc(Cl)c(Cl)c1,9,.,.,.,.,.,.,.,
Cc1oc2c(c(C)cc3oc(=O)c(CC(=O)N[C@@H](CCCNC(N)=O)C(=O)O)c(C)c32)c1C,-7,11,5,1,-16,-6,.,.,
CCc1cc(=O)oc2cc(C)cc(OC(C)C(=O)NCC(O)c3ccccc3)c12 (stereo unspecified),5,59*,-7,5,-61,-5,+,+,
C[C@H](O)[C@@H]1C(=O)N2CCc3c([nH]c4ccccc34)[C@@H]2C[C@@H]1N(C)C(=O)Nc1cc(Cl)cc(Cl)c1,.,30*,19,6,.,-8,+,+,
CCOc1cc(/C=C/c2nc3ccccc3c(=O)[nH]2)ccc1O,6,-1,21,-1,-34,-3,.,.,
Cc1cc(OC(C)C(=O)NCCCn2ccnc2)c2c(C)c(C)c(=O)oc2c1 (stereo unspecified),11,79*,11,-1,-21,-6,134*,99*,
CCCCn1nc2cc(C(=O)N(CC)c3ccc(OC)cc3)ccc2c1OCC,4,28*,3,-9,-33,4,112*,87*,
C=CCn1c2ccccc2c(=O)c2cc(C#CC3(O)CCCCC3)ccc21,-2,65*,1,20,-99,-1,134*,108*,
O=C(NCC1CCCO1)c1ccc2c(c1)N(Cc1ccccc1)C(=O)CS2=O (stereo unspecified),3,0,2,5,-16,3,.,.,
CCOc1ccc(Oc2c(C)oc3cc(O)ccc3c2=O)cc1,7,44*,9,-2,-43,-9,+,160*,
